According to PubChem BioAssay AID504332 (National Center for Advancing Translational Sciences (NCATS), 2011):
About 31,000 (8.9%) of roughly 350,000 compounds were called active. About 15% were inconclusive and are not listed. Calls follow the shape of the dose curve; as a rule, active = well fitted inhibition curve with a large enough effect; inconclusive = small, poorly fitted or top-dose-only effect; inactive = no such curve, though single readings can be large or run the other way. Shown is part of a subset that was picked to be rich in actives. A structure can be active in one record and inactive in another.

biological target: Histone-lysine N-methyltransferase EHMT2 (Homo sapiens) (UniProt Q96KQ7); assay: qHTS Assay for Inhibitors of Histone Lysine Methyltransferase G9a; conditions: G9a H3K9 monomethylation, AlphaScreen, 2 h; series mostly up to 59 µM; activity, negative = inhibition: at the top concentration; also: nearly all actives have a fitted effect of over 75% in size
Outline: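 Quantitative HTS format: methyltransferase activity on a biotin-tagged H3K9 peptide is measured by AlphaScreen, using a rabbit anti-monomethyl-H3K9 antibody with streptavidin donor and anti-IgG acceptor beads. Final levels are 20 nM enzyme, 500 nM peptide, 20 uM SAM; 2 h RT.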
% is scaled to controls: 0 for no effect and ±100 for the full control effect; potency is read from the fitted curve at half-maximal effect.

Histone-lysine N-methyltransferase EHMT2 (Homo sapiens), sequence (Q96KQ7 913-1193 limits assumed): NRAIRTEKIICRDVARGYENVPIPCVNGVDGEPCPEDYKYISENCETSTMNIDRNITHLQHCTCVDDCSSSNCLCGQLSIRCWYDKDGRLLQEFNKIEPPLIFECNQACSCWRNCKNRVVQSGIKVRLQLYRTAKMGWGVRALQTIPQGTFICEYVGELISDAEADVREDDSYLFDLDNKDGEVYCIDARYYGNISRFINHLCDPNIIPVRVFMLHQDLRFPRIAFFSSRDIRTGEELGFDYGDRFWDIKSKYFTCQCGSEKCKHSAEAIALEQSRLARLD

activity, negative = inhibition, inactive:
COc1ccccc1N1CC(C(=O)NCCN2C(=O)S/C(=C\c3cccnc3)C2=O)CC1=O (stereo not drawn) 2.97% [at 12.7 µM], Fc1ccc(CN2CCc3nc(Nc4ccccc4)ncc3C2)cc1F -40.7%, COc1cc(NS(=O)(=O)c2ccc(NC(=O)c3ccc([N+](=O)[O-])cc3)cc2)ncn1 0.812% [at 102 µM], Cc1ccc(-n2c(=O)c3cccnc3n2CC(=O)Nc2ccccc2C(F)(F)F)cc1C 15.4%, Cc1ccc(-n2nc3cc(Cl)c(NC(=O)c4ccco4)cc3n2)cc1 -40.1%, COc1ccccc1-n1c(-c2ccc(C)cc2)cn2c3c(=O)n(C)c(=O)n(C)c3nc12 -26.8%, CCOc1ccc(C2C(=O)N(C3CCCCC3)CC(=O)N2CCC2=CCCCC2)cc1OC (stereo not drawn) -15.8%, O=C(N[C@@H](Cc1ccccc1)C(=O)OCc1ccccc1)c1nc[nH]c1C(=O)NC1CCNCC1 -7.95% [at 2.33 µM], COc1ccc(S(=O)(=O)N2CCOC23CCN(S(=O)(=O)c2ccc([N+](=O)[O-])cc2)CC3)cc1 -2.42% [at 0.501 µM], CCn1c(COc2ccc(OC)cc2)nnc1SCC(=O)Nc1cc(OC)ccc1OC 7.11% [at 12.7 µM], COc1ccc(S(=O)(=O)c2cn(C)c3cc(N4CCCCC4)c(F)cc3c2=O)cc1 0.173%, COc1ccc(-c2noc(CSc3nnc(-c4ccccc4)n3-c3ccc(F)cc3)n2)c(OC)c1 -7.39%, CCc1cccc(NC(=O)Cn2nc(CC)n3c(cc4cc(C)ccc43)c2=O)c1 10.2%, COc1cccc(NC(=O)Cn2c(=O)cc(C)c3c(C)nn(-c4cccc(F)c4)c32)c1 6.73%, COC(=O)c1cn(CC(=O)NCc2cccs2)c2ccccc12 23%, COC(=O)c1ccc(NC(=O)CCc2c(C)nc3c(c(C)nn3-c3ccc(C)cc3)c2C)cc1 -1.18%, CCCSc1nc2sc3c(c2c(=O)n1-c1cccc(Br)c1)CC(C)(C)OC3 -29.5%, C=CCC(NC(=O)Cc1ccccc1)C(=O)NCCC (stereo not drawn) 5.83% [at 0.501 µM], Cc1ccc(C)c(OCCC(=O)Nc2cccc(S(=O)(=O)N3CCCC3)c2)c1 6.86% [at 0.501 µM], COc1ccc(Cc2nc3ccc(C(=O)NCc4ccc(OC)cc4OC)cc3o2)cc1 3.04%, CC1CCCCC1NC(=O)CSc1nnc(N)s1 (stereo not drawn) 9.08%, Cc1ccc(NC(=O)Cn2nnc3sc4c(c3c2=O)CCC(C)C4)cc1 (stereo not drawn) -5.2%, O=C(NNC(=O)c1cc(-c2ccccc2Cl)nc2ccccc12)c1csc(N2CCOCC2)n1 10% [at 2.33 µM], COc1ccc(S(=O)(=O)N(C)CC(=O)NCCCN2CCOCC2)cc1Cl 10.6%, O=C(NCCc1c[nH]c2ccccc12)c1cccc(Br)c1 0.2% [at 2.33 µM], CCC(CC)C(=O)N1CCN(c2cccc(C)c2C)CC1 -9.41%, O=C(NCc1ccncc1)C1CCCN(S(=O)(=O)c2ccc(Br)cc2)C1 (stereo not drawn) -5.72% [at 102 µM], O=S(=O)(NCC1CCCO1)c1ccc2ccccc2c1 (stereo not drawn) 18.4%, CCCC(=O)C1=C(N(C)c2ccccc2)CC(C)(C)C(C(=O)OC)C1=O (stereo not drawn) -30.5%, CCOC(=O)c1[nH]c2ccccc2c1N=C(C)N(CC)CC 23.3%, COc1ccccc1N1CCN(C(=O)c2cc(=O)c3cc(C)cc(C)c3o2)CC1 -10.5% [at 2.33 µM], CCCCOc1ccc(CNC(=O)c2ccc3c(c2)N(C)C(=O)C2CCCCN32)cc1 (stereo not drawn) 0.427%, CCCCNC(=O)N(O)C1N(/N=C/c2ccccc2O)C(=S)SC1(C)C (stereo not drawn) 17.2% [at 102 µM], CCn1cc(C(=O)Nc2cc(C)ccc2C)c(=O)c2ccc(C)nc21 19% [at 102 µM], CCOc1ccc(/C=N/Nc2nncc(-c3ccccc3)n2)cc1OC 16% [at 102 µM], O=C(NNC(=O)C1CCCC1)c1ccc(F)cc1 20.9% [at 102 µM], Cc1nnc(SCc2cccc(Cl)c2)n(N)c1=O 6.28% [at 102 µM], O=C(NC1CC(=O)N(c2ccc(F)cc2)C1)c1ccc(S(=O)(=O)N2CCCC2)cc1 (stereo not drawn) -39.5%, COc1ccccc1-c1sc2ccccc2c1-c1ccc(Br)nc1 -0.161% [at 0.501 µM], Cc1nnc(C)n1-c1ccc(C(=O)Nc2cccc(Br)c2)cc1 -0.406%, COc1cccc(CNC(=O)c2cc(=O)[nH]c3ccc(S(=O)(=O)N4CCCCC4)cc23)c1 -2.46%, Cn1c(=O)c2c(ncn2CC(=O)Nc2cccc(C(F)(F)F)c2)n(C)c1=O 27.9%, COc1ccc(NC(=O)CCN2CCCC2)c(OC)c1 -43.1%, Cc1ccc(OCCNC(=O)CCNS(=O)(=O)c2ccc(Br)cc2)cc1 31.4%, Cc1nnc(N2CCC(C(=O)Nc3ccc(F)cc3)CC2)c2nn(-c3ccc(Cl)cc3)c(C)c12 -2.85%, COc1cc(OC)cc(C(=O)NCCc2csc3nc(-c4ccccc4F)nn23)c1 0.667%, CCC(=O)Nc1cccc(-c2nc3cc(C)ccc3o2)c1 5.08%, Cc1ccc(C(=O)OCC(=O)Nc2ccc(Cl)cn2)cc1S(=O)(=O)N1CCOCC1 -29% [at 102 µM], O=C(c1ccc2c(c1)N(Cc1ccc(Cl)cc1)C(=O)c1ccccc1S2(=O)=O)N1CCCCC1 -1.97%, COc1ccc(Cl)cc1NC(=O)COc1ccc2c(c1)OCO2 6.56% [at 12.7 µM], COc1ccc(N(CCC(=O)NCCc2ccccc2)S(=O)(=O)c2ccc(C)cc2C)cc1 12.2% [at 12.7 µM], Cc1ccc(CCNC(=O)c2ccc(CS(=O)(=O)Cc3cccc(C)c3)o2)cc1 9.17%, Cc1cc(O)c(C(=O)/C=C/c2c(F)c(F)c(F)c(F)c2F)c(=O)o1 -25.4% [at 2.33 µM], N/C(=N\OC(=O)/C=C/c1ccccc1)c1ccc(Br)cc1 23.4% [at 102 µM], O=C(NCCC1CCCCN1S(=O)(=O)c1ccccc1)C(=O)NCC1CCCO1 (stereo not drawn) 10.2% [at 0.501 µM], O=c1c([N+](=O)[O-])cc(C(F)(F)F)cn1Cc1cccc(Cl)c1 71.8%, Cn1c(=O)c(=O)n(C)c2cc(NC(=O)c3ccccc3Br)ccc21 6.51%, COc1ccc([C@H]2CC(=O)C=C(/C=C/c3ccccc3)C2)cc1 -12.4% [at 2.33 µM], Cc1cc(C)c(NC(=O)CN2C(=O)c3cccnc3Oc3ccc(Cl)cc32)c(C)c1 4.24%, COc1cccc(NC(=O)CN(C)C(=O)c2ccccc2CCc2ccccc2)c1 3.17% [at 12.7 µM], Cc1nnnn1/C(=C\c1ccccc1)C(=O)OCC(=O)N1CC2(C)CC1CC(C)(C)C2 (stereo not drawn) -22.1%, CCOc1ncccc1C(=O)NNC(=O)c1cccc(S(=O)(=O)Nc2ccccc2OC)c1 -0.541% [at 102 µM], Cc1ccc(Nc2c(-c3ccc(C)s3)nc3ccccn23)cc1 -27%, CCc1c(C)sc(NC(=O)/C=C/c2ccc3c(c2)OCO3)c1C(=O)OC 88.9%, COc1ccccc1NC(=O)C(=O)c1cc(C)n(-c2ccccc2F)c1C -41.8%, CC(C)(C)NCC(O)COc1cccc2[nH]c(=O)[nH]c12 (stereo not drawn) 21.7% [at 12.7 µM], CCCNC(=O)CSc1nc(Cc2ccccc2)nc2ccccc12 13.1% [at 102 µM], Cc1[nH]c2ccc(S(N)(=O)=O)cc2c1C -7.63%, O=C(CC1N=C2c3ccccc3N=C(SCc3cccc(Cl)c3)N2C1=O)NCc1ccc2c(c1)OCO2 (stereo not drawn) 2.58%, Cc1cc(C)c(OCC(=O)N/N=C/c2ccco2)c(C)c1 16.5%

Potency, active:
CCCCc1nc2ccccc2c(NC(=O)CN2CCN(C)CC2)c1CCC 10 µM, Cc1cccc(NC(=O)CSc2nnc(NC(=O)CN3CCOCC3)s2)c1 7.08 µM, COc1cc(/C=C(\C#N)c2nc3c(s2)CC(C)CC3)ccc1O (stereo not drawn) 50.1 µM, O=C(CN1CCN(c2ccc(Cl)cc2)CC1)c1ccccc1 8.91 µM, Cc1[nH]n(C(N)=S)c(=O)c1N=Nc1ccc(Cl)cc1Cl 44.7 µM, Cc1oc2cc([N+](=O)[O-])c(O)c([N+](=O)[O-])c2c1C(=O)c1ccc(Br)cc1 17.8 µM, Cc1cc(/C=N/NC(N)=O)c(C)n1C1CCCCC1 50.1 µM, CCn1c(=O)n(CC)c2cc(N3CCCC3)c(NC(=O)c3ccccc3Br)cc21 44.7 µM, CC1CC(C)CN(C/C=C/c2ccccc2[N+](=O)[O-])C1 (stereo not drawn) 50.1 µM, COC(=O)c1ccccc1SC1CC(=O)N(c2cccc(C)c2)C1=O (stereo not drawn) 44.7 µM, CN1CCN(S(=O)(=O)c2ccc3[nH]cc(C(=O)O)c(=O)c3c2)CC1 56.2 µM, CCc1ccc(/C=C2\SC(N3CCOCC3)=NC2=O)cc1 50.1 µM, Cc1cccc(N=C2NC(=O)/C(=C/c3cn(C)c4ccccc34)S2)c1 79.4 µM, CC(=O)Nc1ccc(S(=O)(=O)Nc2cc(C)cn(Cc3ccc(C)cc3)c2=O)cc1 44.7 µM, CCCC(=O)N1CCc2[nH]c3ccccc3c2C1 39.8 µM, CC(C)(C)NCC(O)COc1cccc2[nH]c(=O)[nH]c12 (stereo not drawn) 1.12 µM, Cc1ccc(NC(=S)N(CCCN2CCCC2)Cc2cccn2Cc2ccc(Cl)cc2)cc1 50.1 µM

Potency, inactive:
COc1cc2nc(Cl)nc(NCCO)c2cc1OC
